Data on 8 molecules can be found in PubChem BioAssay.

Where “and” joins values, the source holds several entries; their conditions need not be identical. Equal entries are not always repeated. The source holds several records for some structures; these can differ, active in one and inactive in another. Calls of active or inactive are those of the source.

A short description of assay [1]: optical density shifts of acrAB sulA E. coli – strain DRC41, OD650, 48 h, E. coli filamentation inducer project, primary screen (AID 1152).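 Also: E. coli MC1000 strain DRC41 lacking acrAB efflux pump and sulA.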 To be noted: higher = more signal, called active from +8 up or from −8 down.
The nature of assay [2]: probe aLefty1 binding on compound microarray – biochemical, small-molecule microarray, 635/667 nm fluorescence, primary screen (AID 1153).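 Also: score merges spot fluorescence with signal-to-noise ratio from the scanned slide images.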 The note with it: higher = more signal.
Assay [3] is described as follows: plasmodial surface anion channel blockers, osmotic lysis – cell-based, P. falciparum Indochina, OD700, 1 h, primary screen (AID 1154). To be noted: P. falciparum Indochina infected RBC osmotic lysis, higher = more signal, called active from +8 up or from −8 down.
Assay [4] in a line: plasmodial surface anion channel blockers, osmotic lysis – cell-based, P. falciparum Indochina, OD700, 2 h, primary screen (AID 1155).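 Also: lysis reports solute entry through the parasite surface anion channel PSAC.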 The note with it: P. falciparum Indochina infected erythrocytes, higher = more signal, called active from +8 up or from −8 down.
Assay [5] is described as follows: changes in parasitized red cell lysis, either direction – P. falciparum Indochina, OD700, 3 h, PSAC antagonist project, primary screen (AID 1156). The note with it: P. falciparum-infected erythrocytes, osmotic lysis, higher = more signal, called active from +8 up or from −8 down.
A short description of assay [6]: plasmodial surface anion channel blockers, osmotic lysis – cell-based, P. falciparum Indochina, OD700, 18 h, primary screen (AID 1157). The note with it: P. falciparum Indochina infected erythrocytes, osmotic lysis OD700, 18 h; higher = more signal, called active from +8 up or from −8 down.
The nature of assay [7]: S6 kinase pathway phospho-S6 level changes – cell-based, A549, cytoblot, luminescence, serum-stimulated, primary screen (AID 1158).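 Also: serum-stimulated A549 lung adenocarcinoma cells; signal is phosphorylated S6 detected by cytoblot immunostaining with HRP secondary.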 The note with it: 5 h, higher = more signal.
Assay [8] deals with NADPH oxidase 2 (Homo sapiens) (UniProt P04839). The experiment in a line: compounds shifting NOX2 Amplex Red fluorescence – cell-based, HEK293-NOX2, PMA-stimulated, NOX inhibitor project, primary screen (AID 1159). Also: test concentration not given here. The note with it: 45 min, higher = more signal, called active from +8 up or from −8 down.
The target in assay [9] is NADPH oxidase 4 (Homo sapiens) (UniProt Q9NPH5). The experiment in a line: compounds shifting NOX4 Amplex Red fluorescence – cell-based, HEK293-NOX4, tetracycline-induced, NOX inhibitor project, primary screen (AID 1160). To be noted: HEK293-NOX4, Amplex Red H2O2 fluorescence, 45 min; higher = more signal, called active from +8 up or from −8 down.
The target of assay [10] is NADPH oxidase 5 (Homo sapiens) (UniProt Q96PH1). The experiment in a line: compounds shifting NOX5 Amplex Red fluorescence – cell-based, HEK293-NOX5, NOX inhibitor project, primary screen (AID 1161). The note with it: HEK293-NOX5, ionomycin, 45 min, higher = more signal.
Chain of NADPH oxidase 5 (Homo sapiens) (Q96PH1 whole entry, looked up): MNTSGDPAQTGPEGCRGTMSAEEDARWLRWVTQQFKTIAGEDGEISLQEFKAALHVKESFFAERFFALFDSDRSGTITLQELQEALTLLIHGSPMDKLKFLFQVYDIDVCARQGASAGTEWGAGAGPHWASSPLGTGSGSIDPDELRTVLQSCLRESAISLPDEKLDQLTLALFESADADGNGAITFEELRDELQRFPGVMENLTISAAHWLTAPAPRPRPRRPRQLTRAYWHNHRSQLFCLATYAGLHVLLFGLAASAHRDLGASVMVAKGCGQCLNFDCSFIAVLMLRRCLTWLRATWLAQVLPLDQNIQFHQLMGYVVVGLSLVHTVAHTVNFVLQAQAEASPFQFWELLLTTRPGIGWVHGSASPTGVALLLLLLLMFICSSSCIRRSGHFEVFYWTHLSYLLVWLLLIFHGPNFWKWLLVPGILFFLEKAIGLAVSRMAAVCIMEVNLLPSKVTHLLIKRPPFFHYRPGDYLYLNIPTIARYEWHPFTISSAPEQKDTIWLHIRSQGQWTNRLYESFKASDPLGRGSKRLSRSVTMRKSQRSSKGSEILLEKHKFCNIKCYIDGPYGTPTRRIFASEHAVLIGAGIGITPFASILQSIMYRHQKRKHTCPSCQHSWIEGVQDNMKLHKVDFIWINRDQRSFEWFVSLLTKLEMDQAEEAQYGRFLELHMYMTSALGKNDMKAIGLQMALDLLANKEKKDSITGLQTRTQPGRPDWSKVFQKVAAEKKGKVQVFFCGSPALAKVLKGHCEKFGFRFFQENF

Chain of NADPH oxidase 4 (Homo sapiens) (Q9NPH5 whole entry, looked up): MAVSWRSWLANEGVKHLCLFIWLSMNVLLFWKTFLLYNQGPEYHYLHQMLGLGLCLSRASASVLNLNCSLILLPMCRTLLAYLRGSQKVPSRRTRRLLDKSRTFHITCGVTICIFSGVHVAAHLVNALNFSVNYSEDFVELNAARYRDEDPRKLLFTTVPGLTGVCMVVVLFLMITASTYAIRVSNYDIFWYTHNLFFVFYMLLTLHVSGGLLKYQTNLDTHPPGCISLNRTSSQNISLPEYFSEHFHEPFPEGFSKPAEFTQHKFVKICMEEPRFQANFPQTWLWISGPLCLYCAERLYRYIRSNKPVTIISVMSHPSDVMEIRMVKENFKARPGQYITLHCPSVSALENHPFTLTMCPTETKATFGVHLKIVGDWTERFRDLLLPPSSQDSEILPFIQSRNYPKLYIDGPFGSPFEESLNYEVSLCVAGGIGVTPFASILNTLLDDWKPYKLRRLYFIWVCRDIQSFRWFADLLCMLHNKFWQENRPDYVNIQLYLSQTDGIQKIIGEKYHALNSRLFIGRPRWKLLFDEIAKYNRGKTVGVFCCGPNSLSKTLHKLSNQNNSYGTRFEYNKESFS
Chain of NADPH oxidase 2 (Homo sapiens) (P04839 whole entry, looked up): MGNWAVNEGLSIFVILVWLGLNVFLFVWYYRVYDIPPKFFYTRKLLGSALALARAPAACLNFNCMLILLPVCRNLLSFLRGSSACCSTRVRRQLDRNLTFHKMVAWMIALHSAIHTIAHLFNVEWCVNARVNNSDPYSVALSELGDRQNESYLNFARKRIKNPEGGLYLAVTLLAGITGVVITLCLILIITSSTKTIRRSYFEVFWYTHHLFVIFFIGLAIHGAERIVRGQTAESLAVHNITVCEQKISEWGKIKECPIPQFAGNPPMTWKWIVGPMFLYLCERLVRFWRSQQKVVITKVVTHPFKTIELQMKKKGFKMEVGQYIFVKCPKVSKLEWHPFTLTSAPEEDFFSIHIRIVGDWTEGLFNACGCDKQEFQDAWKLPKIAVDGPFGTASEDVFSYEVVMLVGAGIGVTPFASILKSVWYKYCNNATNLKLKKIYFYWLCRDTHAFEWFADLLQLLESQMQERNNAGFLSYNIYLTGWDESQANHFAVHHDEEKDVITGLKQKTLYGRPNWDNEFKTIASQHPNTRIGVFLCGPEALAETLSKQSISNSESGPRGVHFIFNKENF

Regarding `CCOC(=O)c1ccc(NC(=O)O[C@H]2[C@H](OC(=O)Nc3ccccc3)[C@H](OC(=O)Nc3ccccc3)[C@@H](OC)O[C@@H]2CO)cc1`, the z-score in [1] was 0.473 (inactive) and -0.33 (inactive); in assay [3] it was 14.6 (active) and 24.1 (active); in [4], 2.63 (inactive) and 11.5 (active); in [5], 0.433 (inactive) and -0.123 (inactive); in assay [6] it was 1.23 (inactive) and 1.89 (inactive); in assay [7], -0.636 and 0.647. Besides, the z-score in [8] was -0.218 (inactive) and 1.15 (inactive); in assay [9] it was -0.122 (inactive) and -0.312 (inactive); in [10], -0.195 and -0.355. In addition, in assay [2], the composite z-score was 0.416 and 0.344.

With `CC(C)[Si]1(C(C)C)OCc2cc(C3CC3)nc(CCc3ccccc3)c21`, the z-score in assay [1] was -0.102 (inactive) and -0.904 (inactive); in [3], 0.922 (inactive) and 0.437 (inactive); in assay [4] it was 0.742 (inactive) and 0.438 (inactive); in assay [5], -0.416 (inactive) and -0.978 (inactive); in assay [6] it was 0.309 (inactive) and -0.401 (inactive); in [7], -0.295 and -0.326. Besides, the z-score is 2.57 (inactive) and -0.368 (inactive) in assay [8]; 1.14 (inactive) and 1.35 (inactive) in [9]; -0.319 and -2.87 in assay [10]. Besides, in assay [2], the composite z-score is 0.111 and -0.235.

As to `CO[C@H]1COC(=O)CC=C[C@H](C)[C@H](OC)COC(=O)[C@@H](C)COC(=O)CC=C[C@@H]1C`, the z-score in assay [1] was 0.462 (inactive) and 0.63 (inactive); in [3], -0.267 (inactive) and 0.565 (inactive); in assay [4], -0.162 (inactive) and -0.455 (inactive); in assay [5], -0.146 (inactive) and 0.4 (inactive); in [6], -0.0153 (inactive) and 0.179 (inactive); in assay [7] it was -0.0498 and 0.833. In addition, the z-score was 0.282 (inactive) and 1.16 (inactive) in assay [8]; 0.201 (inactive) and 0.589 (inactive) in assay [9]; -0.26 and 0.25 in assay [10]. In addition, the composite z-score in assay [2] is -0.294 and -0.193.

`C[N+](C)(C)CCCCCCNC(=O)[C@@H]1C[C@@H]2C(=O)N[C@@H](CCCC[N+](C)(C)C)C(=O)N2[C@@H]1c1ccc(O)cc1`: the z-score in [1] is 0.877 (inactive) and 0.123 (inactive); in assay [3], 0.973 (inactive) and 1.9 (inactive); in assay [4], 0.106 (inactive) and 0.554 (inactive); in assay [5], -0.0454 (inactive) and 0.0605 (inactive); in assay [6], -0.115 (inactive) and 0.375 (inactive); in assay [7] it was -0.336 and -0.254. For the same molecule, the z-score in [8] was -0.441 (inactive) and -0.988 (inactive); in assay [9], 0.105 (inactive) and -0.431 (inactive); in [10] it was 0.58 and -0.839. In addition, the composite z-score in assay [2] is -0.0011 and -0.149.

Take `CCOC(=O)[C@@H]1CC2O[C@]23C[C@@H]1C(=O)N1CCC[C@@H]1[C@H]3O[Si](C)(C)C(C)(C)C` (stereo not given in full): the z-score in [1] is -1.1 (inactive) and -0.757 (inactive); in [3] it was 0.827 (inactive) and -0.309 (inactive); in assay [4] it was -0.168 (inactive) and 0.0095 (inactive); in assay [5], -0.03 (inactive) and -0.708 (inactive); in assay [6], 0.134 (inactive) and -0.162 (inactive); in [7], -0.111 and -0.206. Besides, the z-score is 0.937 (inactive) and 0.661 (inactive) in assay [8]; 0.147 (inactive) and 5.07 (inactive) in [9]; -2.39 and -0.882 in [10]. Further, the composite z-score in [2] was -0.229 and -0.255.

Consider `COC(=O)C1=C(C)N(Cc2ccccc2)C2=C3C(=O)N(c4ccccc4)C(=O)[C@@H]3[C@@](O)(C(=O)OC)C(=O)N2[C@@H]1c1ccccc1`, for which the z-score was 0.417 (inactive) and 0.339 (inactive) in assay [1]; 0.518 (inactive) and 0.516 (inactive) in assay [3]; 0.372 (inactive) and -0.427 (inactive) in assay [4]; 0.509 (inactive) and 0.736 (inactive) in assay [5]; 0.54 (inactive) and -0.962 (inactive) in [6]; -0.528 and 1.43 in assay [7]. The z-score in assay [8] is -0.0787 (inactive) and 0.333 (inactive); in [9], -0.0918 (inactive) and 0.833 (inactive); in [10], -0.244 and 0.251. The composite z-score in assay [2] was 0.0752 and -0.0984.

For the molecule `C=CCN(CCCC)C(=O)C1N(CCCCCCO)C(=O)C2C(C(=O)O)C3C=CC21O3` (stereo not given), the z-score in [1] was -0.91 (inactive) and -0.81 (inactive); in assay [3] it was 0.153 (inactive) and -0.368 (inactive); in assay [4], -0.0395 (inactive) and 0.354 (inactive); in assay [5], -0.661 (inactive) and -0.802 (inactive); in assay [6] it was -0.11 (inactive) and -0.0605 (inactive); in [7] it was -0.686 and -0.762. Further, the z-score in [8] is 0.634 (inactive) and 0.835 (inactive); in [9], -0.159 (inactive) and -0.18 (inactive); in [10] it was 0.75 and 1.01. Besides, in [2], the composite z-score is -0.31 and -0.101.

On to `C[C@@H]1CC[C@H]2C(=O)O[C@H](CN=[N+]=[N-])CN2[C@H]1c1ccc(Br)cc1`, for which the z-score in assay [1] is -1.87 (inactive) and -0.609 (inactive); in [3] it was -0.1 (inactive) and 2.08 (inactive); in [4], 0.23 (inactive) and 1.03 (inactive); in assay [5], 0.124 (inactive) and 0.564 (inactive); in assay [6], -0.12 (inactive) and 0.491 (inactive); in assay [7], -0.524 and -0.466. In addition, the z-score in [8] was 0.993 (inactive) and 0.995 (inactive); in assay [9], -0.0537 (inactive) and -0.184 (inactive); in assay [10] it was -0.124 and 0.779. The composite z-score in assay [2] was 0.0457 and -0.284.
